# Results filed as inconclusive are left out. A call without a number means that no potency is given here. The source made the active and inactive calls. Calls follow the shape of the dose curve; as a rule, active = well fitted cell-killing curve with a large enough effect in the repeat runs; inconclusive = weak or mixed curves, or effect the other way; inactive = flat fitted curve, though single readings scatter.
# Assay: qHTS assay to identify small molecule agonists of the sonic hedgehog signaling (Shh) pathway - cell viability counter screen (AID 1259366); also: nearly all actives have a fitted effect of over 50% in size
# Conditions: NIH/3T3 Gli1-Luc viability, CellTiter-Fluor, 24 h; series mostly up to 92.4 µM
# Description: National Center for Advancing Translational Sciences [NCATS]
# NIH Chemical Genomics Center [NCGC]
# U.S. Environmental Protection Agency [EPA]
# National Institutes of Environmental Health Sciences [NIEHS]
# National Toxicology Program [NTP]
# U.S. Food and Drug Administration [FDA]
# The sonic hedgehog (Shh) pathway is essential for normal embryonic development. Dysregulation of the Shh pathway can cause severe developmental defects in organs. Therefore chemicals that interfere with the pathway are potential developmental toxicants. A cell line designated 3T3Gli1-Luc (DMB/OARSA/CFSAN/FDA, Laurel, MD), a NIH/3T3 derived clone containing stably integrated Gli1-Luc reporter is used to detect chemical interference of the Shh pathway, by changes in the expression of the firefly Luc gene under the control of the Gli1 transcriptional response element. This cell line was used to screen Tox21 libraries for identifying and prioritizing the potential developmental toxicants that interfere Shh pathway. The cytotoxicity of the compounds was tested in parallel by measuring the cell viability using CellTiter-Fluor assay system (Promega, Madison, WI) in the same wells.
# Tox21 Assay Protocol Summary:
# 3T3 Gli1-Luc cells were dispensed at 2,000 per well in 5uL of culture medium into white solid bottom 1536-well plates (Greiner Bio-One, Monroe, NC) using a Multidrop Combi (Thermo Scientific, Waltham, MA) dispenser. The assay plates were incubated at 37 C and 5% CO2 for 4hr, and then 23nL of compounds dissolved in DMSO and positive control were transferred using a Pintool station (Wako, San Diego, CA). The assay plates were incubated at 37C and 5% CO2 for 24hr. For viability read, after 23hr of compound treatment, 1uL of CellTiter-Fluor reagent (Promega Corporation, Madison, WI) was added to each well of the assay plates using Flying Reagent Dispenser (FRD, Aurora Discovery, San Diego, CA) and incubated the assay plates at 37C for 1hr. The fluorescence signal was quantified using a ViewLux plate reader (Perkin Elmer, Shelton, CT).
# Potency is read from the fitted curve at half-maximal effect.
row,SMILES,Potency
1,O=c1[nH]ncc2ccccc12,inactive
2,C=C1CCC2CC1C2(C)C (stereo not given),inactive
3,O=C(O)c1ccc(OCCCOc2ccc(C(=O)O)cc2)cc1,inactive
4,COC(=O)c1nc(Cl)c(Cl)nc1N,10.6 µM (active)
5,CCC1CO1 (stereo not given),inactive
6,C=C(C)[C@@H]1CCC2=CCC[C@@H](C)[C@]2(C)C1,inactive
7,CCCCCCCCC(CCCCCC)C(=O)O (stereo not given),inactive
8,Cc1ccccc1S,inactive
9,O=C1c2ccccc2C(=O)C1c1ccc(Br)cc1,inactive
10,CC(=O)[C@H]1[C@H](C#N)C[C@H]2[C@@H]3CC=C4C[C@@H](O)CC[C@]4(C)[C@H]3CC[C@@]21C,inactive
11,CCOC(=O)c1ccc(I)cc1,inactive
12,CN1CCCC(n2nc(Cc3ccc(Cl)cc3)c3ccccc3c2=O)CC1 (stereo not given),10.6 µM (active)
13,Cc1ccc(OC(=O)c2ccccc2O)cc1,inactive
14,N#CCCN(CCO)CCO,inactive
15,CC(C)C(O)(c1ccc(OC(F)(F)F)cc1)c1cncnc1 (stereo not given),inactive
16,CCCC(=O)C(=O)O,inactive
17,CCC(=O)C1CC(C(C)C)CC=C1C (stereo not given),inactive
18,CCn1cc(C(=O)O)c(=O)c2cc(F)c(N3CCNCC3)cc21,inactive
19,Cc1ccc(CO)cc1,inactive
20,O=C(OC(=O)c1ccccc1)c1ccccc1,inactive

row,SMILES,Potency
1,CC(=O)c1ccc([N+](=O)[O-])cc1,inactive
2,CCCCN(CCN(CCCC)C(=O)N1CCOCC1)C(=O)N1CCOCC1,inactive
3,CCCCOc1ccc(OCCCN2CCOCC2)cc1,inactive
4,O=C1NC(=O)c2cc([N+](=O)[O-])ccc21,inactive
5,c1ccc2sc(SN(C3CCCCC3)C3CCCCC3)nc2c1,inactive
6,CCC1NC(=O)c2cc(S(N)(=O)=O)c(Cl)cc2N1 (stereo not given),inactive
7,C[C@H]1C[C@H](O)c2ccsc2S1(=O)=O,inactive
8,C/C=C(/C(=C/C)c1ccc(O)cc1)c1ccc(O)cc1,inactive
9,CC(=O)Nc1ccc(C)cc1C,inactive
10,O=C1Cc2ccccc2N1c1c(Cl)cccc1Cl,inactive
11,CN1C(=O)OC(C)(C)C1=O,inactive
12,Cc1cscn1,inactive
13,CCN(CC)CCNC(=O)COc1ccc(OC)cc1,inactive
14,CCOC(=O)c1ccccc1C(=C1C=C(Br)C(=O)C(Br)=C1)c1cc(Br)c(O)c(Br)c1,inactive
15,CCCCCCCC/C=C\CCCCCCCCO,inactive
16,C[C@]12CC[C@@H]3c4ccc(O)cc4CC[C@H]3[C@@H]1CC[C@@H]2OC(=O)CCC1CCCC1,54.5 µM (active)
17,O=C1CCCCCCCCCCOCCCCO1,inactive
18,Cc1cc(O)ccc1O,13.8 µM (active)
19,CC(C)C=O,inactive
20,CN1CCCN=C1COC(=O)C(O)(c1ccccc1)C1CCCCC1 (stereo not given),inactive

# From PubChem BioAssay (Tox21)
